From PubChem BioAssay AID720513 (Broad Institute, 2013)
Among all 2,100 compounds or so, about 480 (23%) were called active. Inconclusive results (about 5%) are left out.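 The calls were made as follows: active = fitted curve reaches 40% activation at or below the top valid concentration, in every replicate test; inconclusive = replicate tests disagree on the call; inactive = the rest, including activity in the opposite direction.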 Only a sample is shown. Entries with a potency or affinity are not part of this list.

Assay: activators raising PGC1a acetylation in cells, dose response, cell-based, cherry-picked samples, set 6 (AID 720513);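 also: cells made to overexpress flag tagged PGC1a plus GCN5 acetyltransferase by viral infection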
Details: U2OS PGC1a acetylation AlphaLISA, overnight, 0 = neutral, -100 = inhibitor control; series mostly up to 19.5 µM; activation (acetylation increase): at the top concentration

Activation (acetylation increase), inactive:
COc1ccc(N(Cc2cc3cc(OC)ccc3[nH]c2=O)S(C)(=O)=O)cc1 -12.8%, COc1ccc(Oc2c(Cl)cnn(-c3ccccc3)c2=O)cc1 -37.8%, O=C(Nc1ccccc1)Nc1cc(Cl)cc(Cl)c1 -60.1%, C[C@H](CO)N1C[C@H](C)[C@@H](CN(C)C(=O)Nc2ccc(F)cc2)Oc2ncc(C#CC3CC3)cc2C1=O 23.6%, O=C(c1ccco1)N1CCN(c2ncnc3scc(-c4cccs4)c23)CC1 -40.8%, COc1ccc(C2CC(c3cccs3)=NN2c2nc(C)c(C(C)=O)s2)cc1OC (stereo unspecified) 28.7%, CCOC(=O)C1CCN(C(=O)CSc2ccc(Br)cc2)CC1 15.1%, COc1ccccc1Oc1ccc2c(c1)C(=O)N(c1ccc(C)cc1)C2=O -5.16%, O=C(O)c1cc(N2CCCCC2)ccn1 4.78%, N#Cc1sc2nccc(Nc3ccccc3)c2c1N -14.5%, c1ccc(N2CCN(C3CC4CCC3C4)CC2)cc1 (stereo unspecified) 8.45%, COc1ccc(C(=O)Nc2ccc(S(=O)(=O)Nc3cc(C)nc(C)n3)cc2)cc1 -8.33%, Cc1ccc(OC[C@H](O)[C@H](C)NC(C)C)c2c1CCC2 6.66%, CN(C)c1ccc(Sc2ccc3nc(N)nc(N)c3c2)cc1 64.2%, O=C(Nc1cccc(F)c1)N1CC(=O)N2[C@@H](CO)[C@@H](c3ccc(C#Cc4cccnc4)cc3)[C@@H]2C1 -25.7%, CCCCCSc1nnc(C)c(=O)[nH]1 20%, O=C(CC1CC1)N[C@H]1CC[C@@H](CCNS(=O)(=O)c2ccc(Cl)cc2)O[C@@H]1CO -6.68%, CCOC(=O)NC(=O)CSc1nnnn1-c1ccc(C)cc1 16.1%, CCOC(=O)c1c(-c2ccco2)csc1NC(=O)COC(=O)c1cnccn1 3.51%, O=C(C[C@H]1CC[C@H](NC(=O)C2CCC2)[C@@H](CO)O1)NCC1CC1 31.1%, O=C(Nc1ccc(F)cc1)N1CCCCN2[C@H](CO)[C@@H](c3ccc(C#Cc4ccccc4)cc3)[C@H]2C1 -24.8%, Cc1ccccc1-c1ccc(C2[C@@H]3CN(C(=O)Nc4cccc(F)c4)C[C@H]2N3)cc1 (stereo partly specified) -97.6%, COCCN(C(=O)CSc1nn(-c2ccc(F)cc2)c(=S)s1)c1c(N)n(CC(C)C)c(=O)[nH]c1=O 4.95%, COc1ccccc1CNS(=O)(=O)c1cc(C)ccc1OC 35.1%, C[C@@H]1CN([C@@H](C)CO)C(=O)CCCn2nncc2CO[C@H]1CN(C)Cc1ccc(O)cc1 5.72%, CCOc1ccc(N(CC(=O)Nc2ccccc2OC)S(=O)(=O)c2ccccc2)cc1 -19.4%, C[C@@H]1CCCCO[C@H](CN(C)Cc2ccc3c(c2)OCO3)[C@@H](C)CN([C@@H](C)CO)C(=O)c2cc(NC(=O)Nc3ccc(C(F)(F)F)cc3)ccc2O1 -94.8%, O=C(CSc1nnc(-c2ccncc2)n1-c1ccc(Cl)cc1)NCc1cccs1 25.8%, O=C(NCc1ccccc1)C1Cc2c(-c3ccc4c(c3)OCO4)ccnc2O1 (stereo unspecified) 55.9%, CC(=O)c1cccc(-c2ccnc3c2CC(C(=O)Nc2ccc4c(c2)OCO4)O3)c1 (stereo unspecified) 20.9%, CC(=O)c1cccc(-c2ccnc3c2CC(C(=O)NCC2CC2)O3)c1 (stereo unspecified) 19.7%, COc1ccc(-c2[nH]ncc2-c2ccc3c(c2)OCCO3)c(O)c1 -17.4%, Cn1nc(C(=O)N2CCCCC2)c2c1-c1ccccc1S(=O)(=O)C2 13.5%, CC(C)(C)c1ccc(-n2nc(C#N)c(Cl)cc2=O)cc1 -111%, Cc1cc(-c2c(C)[nH]n(-c3ccc(Cl)cc3)c2=O)n(-c2ccccc2)n1 21.5%, COc1ccc(CN(C)C[C@@H]2OCCCC[C@@H](C)Oc3ccc(NS(C)(=O)=O)cc3C(=O)N([C@H](C)CO)C[C@@H]2C)cc1 15.2% [at 21 µM], CC(C)(C)NS(=O)(=O)c1ccc(-c2csnn2)s1 -32.1%, CC(C)CC#Cc1ccc2c(c1)O[C@H](CN(C)C)[C@@H](C)CN([C@H](C)CO)S2(=O)=O 23.4%, CCC1(CC)Cc2ccccc2-c2nc(CN(C)C)[nH]c(=O)c21 -10.6%, CC(=O)c1ccc(N2CCN(S(=O)(=O)c3csc(C(N)=O)c3)CC2)cc1 22.3%, COc1cc(C(C)=O)ccc1OCC(O)CN1CCN(c2ccc(C)c(C)c2)CC1 (stereo unspecified) 15.2%, COc1ccc(-c2cnc3c(c2)C(=O)N([C@H](C)CO)C[C@H](C)[C@@H](CN(C)C(=O)C2CC2)O3)cc1 -29.3%, COc1ccc(-c2cnc3c(c2)C(=O)N([C@H](C)CO)C[C@H](C)[C@@H](CN(C)C(=O)C2CCC2)O3)cc1 -32%, C[C@@H]1CN([C@H](C)CO)C(=O)c2cc(-c3ccccc3)cnc2O[C@@H]1CN(C)C(=O)Cc1ccccc1 11.2%, C[C@@H]1CN([C@H](C)CO)C(=O)CCCn2cc(nn2)CO[C@@H]1CN(C)C(=O)OCc1ccccc1 0.754%, COc1ccc(CN(C)C[C@H]2Oc3ccc(NC(=O)Cc4cn(C)c5ccccc45)cc3CC(=O)N([C@@H](C)CO)C[C@@H]2C)cc1 6.37%, CCCCC(C(=O)O)C(C)CC(=O)Nc1nncs1 (stereo unspecified) 9.62%, C[C@@H]1CN([C@@H](C)CO)C(=O)c2cc(C3=CCCC3)cnc2O[C@H]1CN(C)C(=O)Nc1cccc(F)c1 29%, CCOc1ccc(CN2CCNC(=O)C2CC(=O)NCc2ccccn2)cc1 (stereo unspecified) 10.1%, CSCCC(NC(=O)OC(C)(C)C)C(=O)Oc1ccc2c(=O)c(-c3ccc4c(c3)OCCO4)coc2c1 (stereo unspecified) -26.8%, O=C(C1CCCO1)N1CCN(Cc2c(O)ccc3ccccc23)CC1 (stereo unspecified) 12.8%, C[C@@H]1CCCCO[C@H](CN(C)Cc2ccc(C(F)(F)F)cc2)[C@H](C)CN([C@@H](C)CO)C(=O)c2cc(NC(=O)NC3CCCCC3)ccc2O1 28%, COc1ccc(CN(Cc2cccn2C)S(=O)(=O)c2ccccc2)cc1 30.6%, COc1cccc(-c2noc(C3CCCN(C(=O)Cc4ccccc4)C3)n2)c1 (stereo unspecified) 29.8%, C[C@H]1CN([C@@H](C)CO)S(=O)(=O)c2ccc(Br)cc2O[C@H]1CN(C)S(C)(=O)=O 2.73%, C[C@H](CO)N1C[C@H](C)[C@H](CN(C)Cc2ccccc2)Oc2cc(Br)ccc2S1(=O)=O -7.01%, COc1ccccc1C(NC(C)=O)c1cc(Cl)c2cccnc2c1O (stereo unspecified) 10.3%, CC(c1ccco1)N(C(=O)c1cc(Cl)cc(Cl)c1)c1ccccn1 (stereo unspecified) 27.1%, Cc1ccc(CN(C(=O)Cn2nnc3ccccc32)C(C(=O)NCc2ccco2)c2cccs2)cc1 (stereo unspecified) -24.9%, CC(=O)c1cccc(-c2ccnc3c2CC(C(=O)NCc2ccco2)O3)c1 (stereo unspecified) 4.41%, C[C@H](CO)N1C[C@H](C)[C@H](CN(C)S(=O)(=O)c2cn(C)cn2)OCCCC[C@H](C)Oc2ccc(NC(=O)Nc3cccc4ccccc34)cc2C1=O -7.46%, Clc1ccc(C(c2ccccc2Cl)C(Cl)Cl)cc1 (stereo unspecified) 6.49%, CC(C)Cc1nn2c(=O)cc(O)nc2s1 16.5%, Cc1ccc(S(=O)(=O)C(NC(=O)c2ccccc2)=C(Cl)Cl)cc1 32.9% [at 10 µM], Cc1ccc(C(CC(=O)O)NC(=O)CCNC(=O)c2ccco2)cc1 (stereo unspecified) 29.7%, Cc1cc(OCC(=O)O/N=C(\N)c2ccccc2)cc(C)c1Cl 4.64%, CC(C)CC#Cc1ccc2c(c1)O[C@H](CN(C)Cc1ccccc1)[C@@H](C)CN([C@H](C)CO)S2(=O)=O -68.5%, COc1cc(-c2cnc3c(NC=O)cc(-c4ccccc4)cn23)cc(OC)c1OC -13.1%, COc1cc(-c2cnc3c(NC=O)cc(-c4ccccc4Cl)cn23)cc(OC)c1OC 6.09%, O=C(O)c1cccc(N2C(=O)CSC2c2c(F)cccc2Cl)c1 (stereo unspecified) 15.6%, Cc1cc(C)c(NC(=O)c2ccc(S(=O)(=O)N(C)C)cc2)c(C)n1 -8.4%, OC[C@@H]1CN(Cc2ccccc2)C[C@H](n2cnc3c(NCc4ccco4)ncnc32)O1 -12.2%, CN(C)c1ncnc2c1ncn2C1OC(CO)C(O)C1O (stereo unspecified) -12.4%, CS(=O)(=O)N1CCCC(C(=O)NCc2ccccn2)C1 (stereo unspecified) 0.592%, COc1ccc(CN(C)C[C@@H]2OCCCC[C@H](C)Oc3ccc(NS(C)(=O)=O)cc3C(=O)N([C@@H](C)CO)C[C@@H]2C)cc1 7.45%, C[C@@H]1CN([C@H](C)CO)C(=O)c2cc(C#CC(C)(C)O)cnc2O[C@H]1CN(C)C(=O)c1ccccc1F 1.87%, Cc1noc(C)c1NC(=O)N(C)C[C@H]1Oc2c(NC(=O)c3nc4ccccc4s3)cccc2C(=O)N([C@H](C)CO)C[C@H]1C 20.6%, Cc1ccc(-c2cnc3c(c2)C(=O)N([C@@H](C)CO)C[C@@H](C)[C@H](CN(C)C)O3)cc1 16.7%, COc1ccc(S(=O)(=O)N(C)C[C@H]2Oc3c(NS(=O)(=O)c4ccc(C)cc4)cccc3C(=O)N([C@H](C)CO)C[C@H]2C)cc1 9.63%, Cc1nn(C)c(C)c1N1C(=O)c2cccc3c(Br)ccc(c23)C1=O -20.6%, CCC(=O)N1C[C@H](C)[C@@H](OC)CN(C)C(=O)c2cc(NC(=O)Nc3cccc(F)c3)ccc2OC[C@H]1C 4.06%, C[C@H](CO)N1C[C@H](C)[C@@H](CN(C)Cc2ccc(Oc3ccccc3)cc2)Oc2ccc(N(C)C)cc2CC1=O 22.7%, O=C(O)CSCC(=O)NCc1ccc(Cl)cc1Cl -3.56%, Cc1cc(Br)ccc1NC(=O)CN(C)C(=O)CCSc1ccc(F)cc1 34.7%, Cc1ccc(S(=O)(=O)N2CCN(C(=O)N3CCOCC3)CC2)cc1C 3.69%, CC(=O)CS(=O)(=O)c1ccc(Oc2ccc(S(=O)(=O)CC(C)=O)cc2)cc1 35.2%, COc1ccccc1N1CCN(c2ccc(-c3ccccc3)nn2)CC1 -19.4%, Cn1c(CO)cnc1SCC(=O)c1ccc(Cl)cc1 6.9%, CCN(CC)C(=O)CSc1nnc(-c2cccnc2)n1Cc1ccccc1 -13.3%, Cc1ccc(S(=O)(=O)N[C@H]2C=C[C@@H](CC(=O)NCCN3CCCCC3)O[C@H]2CO)cc1 9.77%, Cc1ccc(S(=O)(=O)NC2=NCCCCC2)cc1 -11%
